Experimental data: PubChem BioAssay (NCATS)
Results filed as inconclusive are left out. Active and inactive are the calls of the source. The call rests on the fitted dose curve; in most records, active means well fitted inhibition curve with a large enough effect; inconclusive means small, poorly fitted or top-dose-only effect; inactive means flat fitted curve, though single readings scatter.

system: HACAT; assay: qHTS assay to identify novel small-molecules to repurpose for Merkel cell carcinoma treatment (AID 1296009); conditions: MCC and control cell lines, CellTiter-Glo viability, 72 h; at 44.8 µM (top of the series) unless noted; further: nearly all actives have a fitted effect of over 60% in size
Procedure, shortened: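 Viability readout: ATP luminescence (CellTiter-Glo) after 72 hr drug exposure at 37 degree celsius. Dose-response format was 8 points for NPC and 11 points for MIPE; data normalized to in-plate controls.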

SMILES | outcome
O=S(=O)(Nc1cc(Cl)c(Oc2cnc3ccccc3c2)c(Cl)c1)c1ccc(Cl)cc1Cl | inactive
C[C@@H]1CN(CC(=O)N2CC(C)(C)c3ncc(Cc4ccc(F)cc4)cc32)[C@@H](CN2CCOC[C@H]2C)CN1 | inactive
O=C1NC(=O)C(c2cnc3ccccn23)=C1c1cn2c3c(cc(F)cc13)CN(C(=O)N1CCCCC1)CC2 | inactive
Cc1cc2c(F)c(Oc3ncnn4cc(OCC(C)OC(=O)C(C)N)c(C)c34)ccc2[nH]1 (stereo not drawn) | inactive
Cc1[nH]c(/C=C2\C(=O)Nc3ccc(S(=O)(=O)N(C)c4cccc(Cl)c4)cc32)c(C)c1C(=O)N1CCN(C)CC1 | inactive
Cc1cccc(-c2[nH]ncc2-c2ccnc3ccccc23)n1 | inactive
COc1cc(C[C@H]2C(=O)OC[C@@H]2Cc2ccc(OC)c(OC)c2)ccc1O | inactive
N#Cc1ccc(O[C@@H]2c3ccccc3C[C@H]2N2CCC[C@@H](N)C2)c(Cl)c1 | inactive
